According to PubChem BioAssay AID1159580 (chemical genetic matrix, 2015):
In all, about 5,500 compounds went through this assay and about 2,000 (36%) were called active. Roughly 18% stayed inconclusive and do not appear here. Cut-off read from the data, not from the text of the source: active = normalized growth mostly below about 0.91 (no sharp cut-off); inconclusive = no clear call, values can overlap the other calls; inactive = mostly above about 0.92. Some of the results follow.

Test: chemical genetic growth profiling, strain panel (AID 1159580);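 note: tested at 20 µM; growth read once vehicle control cultures reached saturation at 30 °C; 1 = growth at the plate median or of vehicle wells; lower values mean less growth of the strain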
Conditions: growth OD

Measured: normalized growth

NC[C@H]1O[C@H](O[C@H]2[C@H](O)[C@@H](O[C@H]3O[C@H](CO)[C@@H](O)[C@H](N)[C@H]3O)[C@H](N)C[C@@H]2N)[C@H](N)C[C@@H]1O
inactive: S. cerevisiae deletion strains, locus YJR075W, strain HOC1, hits give low values 1.01 | S. cerevisiae deletion strains, locus YKL009W, strain mrt4, hits give low values 1.02 | S. cerevisiae deletion strains, locus YKL068W, hits give low values 0.998 | S. cerevisiae deletion strains, locus YKL085W, strain MDH1 (second series), hits give low values 1 | S. cerevisiae deletion strains, locus YKL085W, strain MDH1, hits give low values 1 | S. cerevisiae deletion strains, locus YKL160W, strain elf1, hits give low values 0.959 | S. cerevisiae deletion strains, locus YKL190W, strain CNB1, hits give low values 0.994 | S. cerevisiae deletion strains, locus YKR001C, strain vps1, hits give low values 0.968 | S. cerevisiae deletion strains, locus YKR026C, strain gcn3, hits give low values 1.02 | S. cerevisiae deletion strains, locus YKR091W, strain srl3, hits give low values 1.01 | S. cerevisiae deletion strains, locus YLL001W, strain dnm1, hits give low values 0.987 | S. cerevisiae deletion strains, locus YLL026W, hits give low values 1.01 | S. cerevisiae deletion strains, locus YLL041C, strain sdh2, hits give low values 1.01 | S. cerevisiae deletion strains, locus YLR027C, strain aat2, hits give low values 1 | S. cerevisiae deletion strains, locus YLR039C, strain RIC1, hits give low values 1.01 | S. cerevisiae deletion strains, locus YLR058C, strain SHM2, hits give low values 0.994 | S. cerevisiae deletion strains, locus YLR102C, strain apc9, hits give low values 1.01 | S. cerevisiae deletion strains, locus YLR113W, strain HOG1, hits give low values 0.978 | S. cerevisiae deletion strains, locus YLR221C, strain rsa3, hits give low values 0.998 | S. cerevisiae deletion strains, locus YLR258W, strain gsy2, hits give low values 1.01 | S. cerevisiae deletion strains, locus YLR262C, strain YPT6 (second series), hits give low values 0.973 | S. cerevisiae deletion strains, locus YLR262C, strain YPT6, hits give low values 1.05 | S. cerevisiae deletion strains, locus YLR268W, strain sec22, hits give low values 1.04 | S. cerevisiae deletion strains, locus YLR320W, strain mms22, hits give low values 1 | S. cerevisiae deletion strains, locus YLR330W, strain CHS5, hits give low values 1.01 | S. cerevisiae deletion strains, locus YLR342W, strain FKS1 (second series), hits give low values 1.02 | S. cerevisiae deletion strains, locus YLR342W, strain FKS1, hits give low values 1.01 | S. cerevisiae deletion strains, locus YLR357W, strain rsc2, hits give low values 0.991 | S. cerevisiae deletion strains, locus YLR370C, strain arc18, hits give low values 1.03 | S. cerevisiae deletion strains, locus YLR371W, strain rom2, hits give low values 1.02 | S. cerevisiae deletion strains, locus YLR384C, strain iki3, hits give low values 1.02 | S. cerevisiae deletion strains, locus YLR418C, strain cdc73, hits give low values 0.986 | S. cerevisiae deletion strains, locus YML016C, strain PPZ1, hits give low values 0.996 | S. cerevisiae deletion strains, locus YML032C, strain rad52, hits give low values 1.02 | S. cerevisiae deletion strains, locus YML120C, strain ndi1, hits give low values 1.01 | S. cerevisiae deletion strains, locus YML124C, strain tub3, hits give low values 1.01 | S. cerevisiae deletion strains, locus YMR058W, strain fet3, hits give low values 1 | S. cerevisiae deletion strains, locus YMR078C, strain ctf18, hits give low values 1.01 | S. cerevisiae deletion strains, locus YMR125W, strain sto1, hits give low values 1.01 | S. cerevisiae deletion strains, locus YMR129W, hits give low values 1.01 | S. cerevisiae deletion strains, locus YMR205C, strain PFK2, hits give low values 0.965 | S. cerevisiae deletion strains, locus YMR223W, strain ubp8, hits give low values 0.988 | S. cerevisiae deletion strains, locus YMR231W, strain pep5, hits give low values 0.996 | S. cerevisiae deletion strains, locus YMR307W, strain GAS1, hits give low values 1.01 | S. cerevisiae deletion strains, locus YNL067W, strain RPL9B, hits give low values 0.99 | S. cerevisiae deletion strains, locus YNL071W, strain lat1, hits give low values 1.01 | S. cerevisiae deletion strains, locus YNL128W, strain TEP1, hits give low values 0.995 | S. cerevisiae deletion strains, locus YNL153C, strain GIM3, hits give low values 0.994 | S. cerevisiae deletion strains, locus YNL183C, strain NPR1, hits give low values 0.933 | S. cerevisiae deletion strains, locus YNL209W, strain ssb2, hits give low values 1.01 | S. cerevisiae deletion strains, locus YNL233W, strain BNI4, hits give low values 1.01 | S. cerevisiae deletion strains, locus YNL248C, strain rpa49, hits give low values 0.956 | S. cerevisiae deletion strains, locus YNL250W, strain rad50, hits give low values 1.01 | S. cerevisiae deletion strains, locus YNL271C, strain bni1, hits give low values 1 | S. cerevisiae deletion strains, locus YNL298W, strain CLA4, hits give low values 0.998 | S. cerevisiae deletion strains, locus YNL307C, strain MCK1, hits give low values 1.01 | S. cerevisiae deletion strains, locus YNL322C, strain KRE1 (second series), hits give low values 1 | S. cerevisiae deletion strains, locus YNL322C, strain KRE1, hits give low values 1.01 | S. cerevisiae deletion strains, locus YNR049C, strain mso1, hits give low values 1.02 | S. cerevisiae deletion strains, locus YNR052C, strain pop2, hits give low values 1.01 | S. cerevisiae deletion strains, locus YOL006C, strain TOP1, hits give low values 1.02 | S. cerevisiae deletion strains, locus YOL012C, strain htz1 1.38 | S. cerevisiae deletion strains, locus YOL147C, strain pex11, hits give low values 1.01 | S. cerevisiae deletion strains, locus YOR001W, strain rrp6, hits give low values 1.05 | S. cerevisiae deletion strains, locus YOR061W, strain CKA2, hits give low values 1.01 | S. cerevisiae deletion strains, locus YOR069W, strain VPS5, hits give low values 1.01 | S. cerevisiae deletion strains, locus YOR070C, strain gyp1, hits give low values 1.02 | S. cerevisiae deletion strains, locus YOR080W, strain dia2, hits give low values 1.01 | S. cerevisiae deletion strains, locus YOR083W, strain WHI5, hits give low values 0.959 | S. cerevisiae deletion strains, locus YOR106W, strain vam3, hits give low values 0.964 | S. cerevisiae deletion strains, locus YOR136W, strain idh2, hits give low values 0.993 | S. cerevisiae deletion strains, locus YOR144C, strain elg1, hits give low values 1.01 | S. cerevisiae deletion strains, locus YOR184W, strain ser1, hits give low values 0.99 | S. cerevisiae deletion strains, locus YOR231W, strain MKK1, hits give low values 0.971 | S. cerevisiae deletion strains, locus YOR265W, strain rbl2, hits give low values 1.03 | S. cerevisiae deletion strains, locus YOR270C, strain vph1, hits give low values 0.943 | S. cerevisiae deletion strains, locus YOR290C, strain snf2, hits give low values 0.987 | S. cerevisiae deletion strains, locus YOR316C, strain cot1, hits give low values 1.01 | S. cerevisiae deletion strains, locus YPL051W, strain arl3, hits give low values 0.988 | S. cerevisiae deletion strains, locus YPL055C, strain LGE1, hits give low values 0.974 | S. cerevisiae deletion strains, locus YPL078C, strain atp4, hits give low values 0.959 | S. cerevisiae deletion strains, locus YPL106C, strain sse1, hits give low values 1.03 | S. cerevisiae deletion strains, locus YPL240C, strain hsp82, hits give low values 1.02 | S. cerevisiae deletion strains, locus YPL256C, strain CLN2, hits give low values 0.968 | S. cerevisiae deletion strains, locus YPR119W, strain clb2, hits give low values 1.01 | S. cerevisiae deletion strains, locus YPR141C, strain kar3, hits give low values 1.01 | S. cerevisiae deletion strains, locus YPR163C, strain tif3, hits give low values 1.02 | S. cerevisiae deletion strains, locus YPR167C, strain met16, hits give low values 1.01 | S. cerevisiae deletion strains, strain wtn01, hits give low values 1.01 | S. cerevisiae strains, strain wild type, hits give low values 0.998
